From the supplement of paper PMC8866396
± gives the standard deviation of the averaged measurements.

Each compound was assayed on IL-6-GFP PC-9GR (assay: cell viability (CCK-8 OD) relative to DMSO control (fraction of control); higher = more viable cells). Settings: compound concentration: 10 uM; treatment time: 48 h.
Outline: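 PC-9 and PC-9GR lung cancer cells carrying a lentiviral construct that overexpresses IL-6-GFP were seeded in 96-well plates at 3000 cells/well. Every compound in a purchased 510-compound library was applied at a final 10 μM for 48 h, and a parallel set of plates was kept for GFP imaging. Cell viability was read by CCK-8 absorbance, taking each well's optical density as a ratio to the vehicle control well. Two independent replicates were run.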
`Cc1ccc(=O)n(-c2ccccc2)c1` [Pirfenidone] was tested, and the cell viability was 1.24 ± 0.21.
With `COc1ccc2cc(CCC(C)=O)ccc2c1` [Nabumetone] the cell viability was 1.29 ± 0.24.
`CCc1cccc2c3c([nH]c12)C(CC)(CC(=O)O)OCC3` (centres undefined) [Etodolac] gave a cell viability of 1.22 ± 0.018.
`C=C(NC(=O)C(=C)NC(=O)c1csc(C2=NC3c4csc(n4)C4NC(=O)c5csc(n5)C(C(C)(O)C(C)O)NC(=O)C5CSC(=N5)/C(=C/C)NC(=O)C(C(C)O)NC(=O)c5csc(n5)C3(CC2)NC(=O)C(C)NC(=O)C(=C)NC(=O)C(C)NC(=O)C(C(C)CC)NC2C=Cc3c(C(C)O)cc(nc3C2O)C(=O)OC4C)n1)C(N)=O` (centres undefined) [Thiostrepton] showed a cell viability of 0.184 ± 0.083.
`Cl.Cl.O=C(O)COCCN1CCN(C(c2ccccc2)c2ccc(Cl)cc2)CC1` (centres undefined) [Cetirizine DiHCl] was tested, and the cell viability was 1.08 ± 0.0043.
For `CN1C(C(=O)Nc2ccccn2)=C(O)c2ccccc2S1(=O)=O` [Piroxicam], the cell viability was 1.21 ± 0.047.
In the case of `COc1c2occc2cc2ccc(=O)oc12` [Methoxsalen], the cell viability is reported as 0.933 ± 0.062.
`CC1Oc2cc(cnc2N)-c2c(nn(C)c2C#N)CN(C)C(=O)c2ccc(F)cc21` (centres undefined) showed a cell viability of 0.802 ± 0.14.
With `COC1CC2CCC(C)C(O)(O2)C(=O)C(=O)N2CCCCC2C(=O)OC(C(C)CC2CCC(OCCO)C(OC)C2)CC(=O)C(C)/C=C(\C)C(O)C(OC)C(=O)C(C)CC(C)/C=C/C=C/C=C/1C` (centres undefined) [Everolimus (RAD001)] the cell viability was 0.985 ± 0.068.
`COc1ccc2c(c1)nc(S(=O)Cc1ncc(C)c(OC)c1C)[n]2[Na]` (centres undefined) [Esomeprazole sodium] was tested, and the cell viability was 1.26 ± 0.2.
For `COc1cc(C2Oc3cc(C4Oc5cc(O)cc(O)c5C(=O)C4O)ccc3OC2CO)ccc1O` (centres undefined) [Silibinin], the cell viability was 1.36 ± 0.07.
In the case of `FC(F)(F)c1ccc(CNc2ccc(Cc3c[nH]c4ncc(Cl)cc34)cn2)cn1` [Pexidartinib (PLX3397)], the cell viability is reported as 0.789 ± 0.2.
`N#Cc1ccc(C2CCCc3cncn32)cc1` (centres undefined) [Fadrozole] was tested, and the cell viability was 0.6645 ± 0.0044.
Compound `CCC1=CC2CN(C1)Cc1c([nH]c3ccccc13)C(C(=O)OC)(c1cc3c(cc1OC)N(C)C1C(O)(C(=O)OC)C(OC(C)=O)C4(CC)C=CCN5CCC31C54)C2.O=C(O)C(O)C(O)C(=O)O.O=C(O)C(O)C(O)C(=O)O` (centres undefined) [Vinorelbine Tartrate] has a cell viability of 0.559 ± 0.13.
Work on `COc1cc2ncnc(Nc3ccc(F)c(Cl)c3)c2cc1OCCCN1CCOCC1` [Gefitinib (ZD1839)] yielded a cell viability of 0.9 ± 0.06.
Work on `CN(C)CCCOc1nn(Cc2ccccc2)c2ccccc12.Cl` [Benzydamine HCl] yielded a cell viability of 0.996 ± 0.23.
`CC(Oc1cc(-c2cnn(C3CCNCC3)c2)cnc1N)c1c(Cl)ccc(F)c1Cl` (centres undefined) gave a cell viability of 0.43 ± 0.21.
`CCCCCOC(=O)Nc1nc(=O)n(C2OC(C)C(O)C2O)cc1F` (centres undefined) [Capecitabine] was tested, and the cell viability was 0.655 ± 0.029.
Compound `CC(=O)N1CC(O)CC1C(=O)O` (centres undefined) [Oxaceprol] has a cell viability of 1.22 ± 0.15.
Work on `CCc1cc2c(cc1N1CCC(N3CCOCC3)CC1)C(C)(C)c1[nH]c3cc(C#N)ccc3c1C2=O` yielded a cell viability of 0.732 ± 0.081.
`S=P(N1CC1)(N1CC1)N1CC1` [Thiotepa] showed a cell viability of 1.02 ± 0.074.
In the case of `COc1ccc2c(c1)c(CC(=O)OCC(=O)O)c(C)n2C(=O)c1ccc(Cl)cc1` [Acemetacin], the cell viability is reported as 1.07 ± 0.14.
`CCC(C)(Oc1ccc(C2(c3ccc(OC(C)(CC)C(=O)O)cc3)CCCCC2)cc1)C(=O)O` (centres undefined) [Clinofibrate] was tested, and the cell viability was 1.17 ± 0.14.
`CC(C)C(=O)Nc1ccc([N+](=O)[O-])c(C(F)(F)F)c1` [Flutamide] showed a cell viability of 1.18 ± 0.054.
With `Cc1cc(S(=O)(=O)[O-])c2c(C)ccc(C(C)C)cc1-2.[Na+]` [Sodium gualenate] the cell viability was 1.45 ± 0.46.
Work on `Nc1ccn(C2OC(CO)C(O)C2O)c(=O)n1` (centres undefined) [Cytarabine] yielded a cell viability of 0.816 ± 0.077.
`O=C(c1cc(Cc2n[nH]c(=O)c3ccccc23)ccc1F)N1CCN(C(=O)C2CC2)CC1` was tested, and the cell viability was 1.09 ± 0.081.
`CCC(C(=O)O)c1ccc(N2Cc3ccccc3C2=O)cc1` (centres undefined) [Indobufen] was tested, and the cell viability was 0.908 ± 0.059.
`CC(C(=O)O)c1ccc2c(c1)CC(=O)c1ccccc1S2` (centres undefined) [Zaltoprofen] was tested, and the cell viability was 0.953 ± 0.054.
For `OCc1ccccc1OC1OC(CO)C(O)C(O)C1O` (centres undefined) [Salicin], the cell viability was 1.49 ± 0.23.
`Oc1ccc(/C=C/c2cc(O)cc(O)c2)cc1` [Resveratrol] gave a cell viability of 1.38 ± 0.065.
In the case of `Cc1ccc(Nc2nccc(N(C)c3ccc4c(C)n(C)nc4c3)n2)cc1S(N)(=O)=O` [Pazopanib], the cell viability is reported as 0.795 ± 0.041.
`CNC(=O)c1cc(Oc2ccc(NC(=O)Nc3ccc(Cl)c(C(F)(F)F)c3)cc2)ccn1.Cc1ccc(S(=O)(=O)O)cc1` [Sorafenib Tosylate] showed a cell viability of 0.85 ± 0.18.
With `NCCNc1ccc(NCCN)c2c1C(=O)c1ccncc1C2=O.O=C(O)/C=C\C(=O)O.O=C(O)/C=C\C(=O)O` [Pixantrone Maleate] the cell viability was 0.168 ± 0.39.
For `Cl.O=C(OCC(O)CO)c1ccccc1Nc1ccnc2cc(Cl)ccc12` (centres undefined) [Glafenine HCl], the cell viability was 1.04 ± 0.32.
Work on `O=C(Nc1cnn2ccc(N3CCCC3c3cc(F)ccc3F)nc12)N1CCC(O)C1.O=S(=O)(O)O` (centres undefined) [Larotrectinib (LOXO-101) sulfate] yielded a cell viability of 0.802 ± 0.05.
For `CCC(C)n1ncn(-c2ccc(N3CCN(c4ccc(OCC5COC(Cn6cncn6)(c6ccc(Cl)cc6Cl)O5)cc4)CC3)cc2)c1=O` (centres undefined) [Itraconazole], the cell viability was 0.797 ± 0.19.
`CN1CCN(c2ccc(C(=O)Nc3n[nH]c4ccc(Cc5cc(F)cc(F)c5)cc34)c(NC3CCOCC3)c2)CC1` [Entrectinib (RXDX-101)] gave a cell viability of 0.164 ± 0.14.
`Cc1ccc(-c2ncc(Cl)cc2-c2ccc(S(C)(=O)=O)cc2)cn1` [Etoricoxib] showed a cell viability of 0.855 ± 0.092.
